Where “and” joins values, the source holds several entries; their conditions need not be identical. Equal entries are not always repeated. About 83,000 compounds went through this panel and 20% of them were active in at least one assay; those are over-represented in the sample as a whole.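 How to read the values: 0–100, growth inhibition (40 = 60% inhibited); 0, no net growth; -100 to 0, cell death (-40 = 40% of starting cells died; -100 = all dead).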 A number with no mark means an inactive call. Calls of active or inactive are those of the source. How the source made its calls: active means growth percent below 10; inactive means the rest.
Legend:
Experiment in all cases: NCI-60 one-dose screen, 48 h (100 = growth as untreated, 0 = no growth, -100 = all killed)
Conditions in all cases: 10 µM unless noted
[1] = test system: SK-MEL-2 melanoma
[2] = test system: EKVX NSCLC
[3] = test system: SN12C renal
[4] = test system: UO-31 renal
[5] = test system: TK-10 renal
[6] = test system: ACHN renal
[7] = test system: CAKI-1 renal
[8] = test system: A498 renal
[9] = test system: HL-60(TB) leukemia
[10] = test system: CCRF-CEM leukemia
[11] = test system: MOLT-4 leukemia
[12] = test system: SR leukemia
[13] = test system: RPMI-8226 leukemia
[14] = test system: OVCAR-8 ovarian
[15] = test system: OVCAR-5 ovarian
[16] = test system: OVCAR-4 ovarian
[17] = test system: SK-OV-3 ovarian
[18] = test system: IGROV1 ovarian
[19] = test system: OVCAR-3 ovarian
[20] = test system: HS 578T breast

SMILES | growth [1] | growth [2] | growth [3] | growth [4] | growth [5] | growth [6] | growth [7] | growth [8] | growth [9] | growth [10] | growth [11] | growth [12] | growth [13] | growth [14] | growth [15] | growth [16] | growth [17] | growth [18] | growth [19] | growth [20]
O=[P+](O)c1cccnc1 | 106% | 101% | 102% | 91.5% | 103% | 110% | 102% | 111% | 107% | 98.3% | 109% | 96.4% | 100% | 107% | 107% | 107% | 103% | 111% | 108% | 105%
O=c1[nH]c(=O)n(Cl)c(=O)n1Cl | 114% and 96.7% | 107% and 101% | 94.2% and 108% | 84.3% and 86.7% | 115% and 117% | 109% and 107% | 101% and 108% | 106% and 127% | 110% and 115% | 101% and 104% | 113% and 104% | 102% and 113% | 82.1% | 103% and 108% | 102% and 96.2% | 115% and 109% | 111% and 109% | 124% and 96.9% | 111% and 110% | 106% and 99.9%
CC/C(=C(\c1ccc(OCCN2CCOCC2)cc1)c1ccc(OC(=O)Cc2ccccc2)cc1)c1ccc(Cl)cc1 | 101% | 109% | 98.6% | 87.9% | 93% | 117% | 91.9% | 104% | 95.5% | 98.1% | 96.7% | 95.6% | 98.8% | 107% | 104% | 120% | 111% | 106% | 102% | 96.6%
C#Cc1cccc(Nc2nc(Cl)nc3cc(NC(=O)CF)ccc23)c1 | 66% | 71.4% | 91.9% | 74% | 85.7% | 92.5% | 55.8% | 87.4% | 90.3% | 93.4% | 80% | 22.1% | 103% | 88.2% | 78.7% | 108% | 81.5% | 75.4% | 53.5% | 84.3%
CC[C@H](C)[C@H](NC(=O)[C@H]1CCCCN1C)C(=O)N(C)[C@H](C(=O)NC12CC(C(=O)N[C@@H](Cc3ccccc3)C[C@H](C)C(=O)OC)(C1)C2)C(C)C | 89.3% | 102% | 99% | 95.1% | 98.4% | 106% | 95.9% | 112% | 114% | 103% | 104% | 114% | 108% | 96.8% | 98.4% | 90.8% | 104% | 105% | 101% | 118%
CCN1C(=O)CC(=O)N(CC)C1=S | 97% | 108% | 99.3% | 91.7% | 105% | 101% | 76.8% | 94.6% | 68.7% | 94.8% | 109% | 101% | 104% | 109% | 85.7% | 89.9% | 99.7% | 98.5% | 112% | 102%
COc1ccc2c(c1)c(-c1nc(-c3c[nH]c4ncccc34)cs1)cn2CCCCN1CCOCC1 | 69% | 68.4% | 61.9% | 22.8% | 64.4% | 17.1% | 37.5% | 92.3% | 7.66% (active) | -8.39% (active) | -21% (active) | -17.5% (active) | -5.6% (active) | 55.6% | 58.3% | 50.8% | 78.2% |  | 58.3% | 44.8%
C[C@]12CCc3sc(Nc4ccc(F)cc4F)nc3C1=CC[C@@H]1[C@@H]2CC[C@]2(C)C(=O)CC[C@@H]12 | 76.4% | 78.4% | 64.1% | 42.9% | 50.2% | 37.7% | 38.4% | 77.8% | 21.4% | 10.1% | 3.63% (active) | 0.71% (active) | -20.8% (active) | 45.2% | 91.8% | 66.7% | 84.1% | 62.1% | -4.15% (active) | 55.3%
Oc1cc(Cl)ccc1Oc1ccc(Cl)cc1Cl | 16.6% | 42.7% | 10.9% | -0.646% (active) | 102% | 7.4% (active) | 90.5% | 103% | -24.9% (active) | 24.8% | 5.71% (active) | 3.21% (active) | 9.47% (active) | 10.7% | 86.2% | 29.9% | 89.2% | 52.4% | 6.75% (active) | -18.1% (active)
CCC(Br)(CC)C(=O)NC(N)=O | 109% | 107% | 103% | 93.2% | 104% | 109% | 98.2% | 104% | 99.6% | 102% | 99.2% | 105% | 109% | 113% | 101% | 101% | 114% | 110% | 111% | 106%
CC/C(Cc1ccccc1)=C(\c1ccc(OCCN2CCCC2)cc1)c1ccc(OC(=O)NCc2ccccc2)cc1 | 95.2% | 66.9% | 54.2% | 33.8% | 84.7% | 63% | 87.8% | 74.1% | -1.94% (active) | 33.7% | 11.7% | -28.2% (active) | -6.25% (active) | 62.2% | 75.9% | 59.9% | 91.9% | 40% | 78.4% | 69.5%
CC(C)c1cccc(C(C)C)c1O | 113% | 101% and 94.5% | 108% and 104% | 88% | 116% and 94.6% | 104% and 105% | 95.1% and 88.4% | 112% and 113% | 97.9% and 85.9% | 107% and 90.6% | 84% and 115% |  | 101% and 100% | 102% | 106% and 112% |  | 113% and 96.9% | 107% | 112% and 101% | 105% and 94.9%
CCOC(=O)C1C(C=C(C)C)C1(C)C (stereo not given) | 121% | 110% | 104% | 120% | 107% | 100% | 95.8% | 105% | 117% | 82.6% | 85.1% | 99.7% | 96.9% | 99.6% | 80.5% | 116% | 105% |  | 103% | 115%
NC1CN2CCC1CC2 (stereo not given) | 100% | 96.5% | 108% | 80.3% | 98.2% | 93% | 86.7% | 97.8% | 84.9% | 93% | 97.8% |  | 96.4% | 97.8% | 95.5% | 106% | 97.4% | 102% | 105% | 101%

From PubChem BioAssay (NCI)
